Reference: PubChem BioAssay (NCATS)
Where “and” joins values, the source holds several entries; their conditions need not be identical. Equal entries are not always repeated. Results filed as inconclusive are left out. Calls of active or inactive are those of the source. The call rests on the fitted dose curve; in most records, active means well fitted curve in the direction sought with a large enough effect; inconclusive means small, poorly fitted or top-dose-only effect, or another doubt; inactive means no such curve, though single readings can be large; an effect the other way counts as inactive or inconclusive.

Assays:
[1] = qHTS of pediatric cancer cell lines to identify multiple opportunities for drug repurposing: Confirmatory screen for OHS-50 cells (AID 1347128);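 further: compound exposure lasted 48 h at 37 degrees C; nearly all actives have a fitted effect of over 55% in size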
Summary of the method: (§1)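 Cells (500-1,000/well) in growth media were settled 5 h at 37 degrees C, then given compounds for 48 h. Viability was read as CellTiter-Glo luminescence. Primary runs used MIPE at 11 points (0.78 nM-46 µM) and NPC at 8 points (0.59 nM-46 µM); follow-ups used 11 points.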

[2] = qHTS of pediatric cancer cell lines to identify multiple opportunities for drug repurposing: Confirmatory screen for SK-N-SH cells (AID 1347129);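 further: cells exposed to compound for 48 h before viability read; nearly all actives have a fitted effect of over 60% in size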; further: potency means the concentration at half of the fitted maximal effect
Summary of the method: as §1

[3] = biological target: Furin (Homo sapiens) (UniProt P09958); test: Furin counterscreen qHTS for Zika virus inhibitors (AID 1347149); further: nearly all actives have a fitted effect of over 70% in size; further: potency means the concentration at half of the fitted maximal effect
Summary of the method: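 Counterscreen measures cleavage of 2 microM BOC-RVRR-AMC, below its ~15 microM Km, by 5 nM full-length human furin at pH 7.0 after a 15-min compound preincubation. Inhibition derives from the 15-min fluorescence increase at 37C.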

[4] = system: Zika virus NS2B-NS3 protease (linked construct); test: Confirmatory screen NINDS AMC qHTS for Zika virus inhibitors (AID 1347152); further: nearly all actives have a fitted effect of over 70% in size; further: potency means the concentration at half of the fitted maximal effect
Summary of the method: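 Concentration-response confirmation used the NINDS linked protease (NS2B hydrophilic domain joined to NS3 protease domain), 1 nM, with a 15-min compound preincubation. Substrate, Nle-KRR-AMC at 10 microM, was read by UV fluorescence before and after 15 min.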

[5] = system: Zika virus NS2B-NS3 protease (unlinked complex); test: Confirmatory screen GU AMC qHTS for Zika virus inhibitors (AID 1347153); further: nearly all actives have a fitted effect of over 70% in size; further: potency means the concentration at half of the fitted maximal effect
Summary of the method: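 Unlinked enzyme 25 nM, Tris pH 8.0/0.01% Tween 20; cpd 15 min RT, dark; + AMC substrate 10 µM (Km 18.3 µM); 340/450 nm read at t0 and 15 min; % inhibition → 4-param fit.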

[6] = system: Zika virus NS2B-NS3 protease; test: Primary screen GU AMC qHTS for Zika virus inhibitors (AID 1347154); further: nearly all actives have a fitted effect of over 70% in size; further: potency means the concentration at half of the fitted maximal effect
Summary of the method: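 Unlinked Zika NS2B hydrophilic domain/NS3 protease domain noncovalent complex (25 nM final) in 10 mM Tris-HCl pH 8.0, 0.01% Tween 20, with AMC peptide substrate. Fluorescence (ex 340, em 450 nm) change over 15 min, room temperature; percent inhibition fitted to 4-parameter Hill equation.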

[7] = ZIKV-mCherry secondary qHTS for Zika virus inhibitors (AID 1347158); further: potency means the concentration at half of the fitted maximal effect
Summary of the method: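 This orthogonal imaging screen measured ZIKV-mCherry infection of Vero cells exposed to compound, MOI 1, 48-72 h. Percent infection came from segmented nuclei scored mCherry-positive above 3 SD of negative controls.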

[8] = system: Zika virus NS2B-NS3 protease (unlinked complex); test: Primary screen GU Rhodamine qHTS for Zika virus inhibitors: Unlinked NS2B-NS3 protease assay (AID 1347159); further: nearly all actives have a fitted effect of over 60% in size; further: potency means the concentration at half of the fitted maximal effect
Summary of the method: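 Unlinked NS2B/NS3, 25 nM; Rhod110 peptide, 1.5 microM; compounds, up to 114 microM. Reaction run 15 min at RT in 10 mM Tris-HCl pH 8.0, 0.01% Tween 20; kinetic fluorescence change fitted with a 4-parameter Hill model.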

[9] = Confirmatory screen NINDS Rhodamine qHTS for Zika virus inhibitors (AID 1347161); further: nearly all actives have a fitted effect of over 60% in size; further: potency means the concentration at half of the fitted maximal effect
Summary of the method: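 Enzyme (25 nM, linked NS2B-NS3) was preincubated 15 min with compound in 10 mM Tris-HCl pH 8.0, 0.01% Tween 20. Rhodamine110 substrate (1.5 microM) was then added and fluorescence read at start and after 15 min.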

[10] = system: Zika virus NS2B-NS3 protease (linked); test: 384 well plate NINDS AMC confirmatory qHTS for Zika virus inhibitors (AID 1347163); further: nearly all actives have a fitted effect of over 50% in size; further: potency means the concentration at half of the fitted maximal effect
Summary of the method: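 Enzyme (5, 30 or 60 nM final) first met test compounds for ~15 min. The AMC-tagged peptide Ac-VKTGKR-AMC followed at 30 microM. Fluorescence was then recorded at 25 min and scaled against no-enzyme and no-inhibitor wells.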

[11] = system: Zika virus NS2B-NS3 protease (linked construct); test: 384 well plate NINDS Rhodamine confirmatory qHTS for Zika virus inhibitors (AID 1347164); further: potency means the concentration at half of the fitted maximal effect; nearly all actives have a fitted effect of over 65% in size
Summary of the method: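 Cleavage of Ac-LKRR-Rhodamine 110 (10 microM final) by linked protease (final 5, 30 or 60 nM) was followed as fluorescence at 485/538 nm after 25 min, room temperature, dark. Compounds preincubated ~15 min.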

[12] = HepG2 cells viability qHTS for Zika virus inhibitors (AID 1347168); further: potency means the concentration at half of the fitted maximal effect
Summary of the method: (§2)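 To flag cytotoxic protease inhibitors, viability is measured by ATP-dependent luminescence (CellTiter Glo) after cells attached overnight receive compound for 24 to 48 hours in DMEM with 4% FBS.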

[13] = qHTS to identify inhibitors of the type 1 interferon - major histocompatibility complex class I in skeletal muscle: primary screen against the NCATS Pharmaceutical Collection (AID 1347407);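 further: luminescence of HiBiT knocked into endogenous HLA-B as interferon-induced MHC class I level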
Summary of the method: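 A qHTS format is used: 8-point, 1:5 compound series with 46 uM top final concentration, applied alongside 4 ng/ml IFN-beta to HLA-B*08:01-HiBiT knock-in myoblasts. Luminescence is measured after 24 h treatment.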

[14] = system: Zika virus NS2B-NS3 protease (unlinked); test: Optimization of GU AMC qHTS for Zika virus inhibitors: Unlinked NS2B-NS3 protease assay (AID 1347151); further: nearly all actives have a fitted effect of over 80% in size; further: potency means the concentration at half of the fitted maximal effect
Summary of the method: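 In this qHTS, compounds acted on 25 nM unlinked Zika NS2B–NS3 in pH 8.0 Tris/Tween buffer. Cleavage of an AMC peptide ran 15 min at room temperature, to about 20% conversion.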

[15] = biological target: N-terminal Xaa-Pro-Lys N-methyltransferase 1 (Homo sapiens) (UniProt Q9BV86); test: qHTS Assay for Inhibitors of N-terminal methyltransferase 1 (NTMT1): LOPAC validation of the NTMT1 SAHH-coupled ThioGlo3 Assay (AID 1347143); further: potency means the concentration at half of the fitted maximal effect
Summary of the method: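 In this qHTS pilot against the LOPAC set, 125nM NTMT1 met compounds tested at multiple concentrations, and fluorescence was normalized to background.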

[16] = system: Zika virus NS2B-NS3 protease (linked construct); test: Primary screen NINDS Rhodamine qHTS for Zika virus inhibitors (AID 1347160); further: nearly all actives have a fitted effect of over 55% in size
Summary of the method: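 Single-chain NS2B-NS3 protease, 25 nM, pH 8.0; compounds preincubated 15 min. Activity: Rhodamine110 release from 1.5 microM substrate over 15 min, room temperature, data fitted to 4-parameter Hill.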

[17] = Vero cells viability qHTS for Zika virus inhibitors (AID 1347167); further: potency means the concentration at half of the fitted maximal effect
Summary of the method: as §2

[18] = Tertiary RLuc qRT-PCR qHTS assay for Zika virus inhibitors (AID 1347169); further: nearly all actives have a fitted effect of over 55% in size; further: potency means the concentration at half of the fitted maximal effect
Summary of the method: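 Inhibition of ZIKV-RLuc replication in Vero cells, read as Renilla luminescence 1-1.5 hrs after live-cell substrate addition, following 48-72 hrs infection at MOI 1-2 in presence of compound.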

[19] = qHTS for inhibitors of adenylyl cyclases using a fission yeast platform: a pilot screen against the NCATS LOPAC library (AID 1347410)
Summary of the method: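 Inhibition of GNAS-stimulated AC9 activity in S. pombe was inferred from derepression of a PKA-repressed fbp1-GFP reporter, measured as cytometric fluorescence after 18 h at 30C with compounds at up to 57 µM.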

[20] = Confirmatory screen GU Rhodamine qHTS for Zika virus inhibitors qHTS (AID 1347157); settings: purified enzyme assay, Rhodamine110 substrate fluorescence, 15 min
Summary of the method: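 Percent inhibition derives from the 15-min fluorescence change (ex 480, em 540 nm), normalized to no-enzyme and no-inhibitor wells. Reactions contained 25 nM NS2B-NS3 complex and 1.5 microM substrate in 10 mM Tris-HCl pH 8.0.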

Measured: Potency

Sequence of N-terminal Xaa-Pro-Lys N-methyltransferase 1 (Homo sapiens) (Q9BV86 whole entry, looked up): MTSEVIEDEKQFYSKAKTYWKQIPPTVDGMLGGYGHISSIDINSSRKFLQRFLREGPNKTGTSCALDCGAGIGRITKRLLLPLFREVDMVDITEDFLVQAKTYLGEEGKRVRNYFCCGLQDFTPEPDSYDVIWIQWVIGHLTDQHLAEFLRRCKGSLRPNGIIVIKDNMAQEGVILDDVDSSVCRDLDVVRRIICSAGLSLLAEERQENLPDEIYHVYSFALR
Sequence of Furin (Homo sapiens) (P09958 whole entry, looked up): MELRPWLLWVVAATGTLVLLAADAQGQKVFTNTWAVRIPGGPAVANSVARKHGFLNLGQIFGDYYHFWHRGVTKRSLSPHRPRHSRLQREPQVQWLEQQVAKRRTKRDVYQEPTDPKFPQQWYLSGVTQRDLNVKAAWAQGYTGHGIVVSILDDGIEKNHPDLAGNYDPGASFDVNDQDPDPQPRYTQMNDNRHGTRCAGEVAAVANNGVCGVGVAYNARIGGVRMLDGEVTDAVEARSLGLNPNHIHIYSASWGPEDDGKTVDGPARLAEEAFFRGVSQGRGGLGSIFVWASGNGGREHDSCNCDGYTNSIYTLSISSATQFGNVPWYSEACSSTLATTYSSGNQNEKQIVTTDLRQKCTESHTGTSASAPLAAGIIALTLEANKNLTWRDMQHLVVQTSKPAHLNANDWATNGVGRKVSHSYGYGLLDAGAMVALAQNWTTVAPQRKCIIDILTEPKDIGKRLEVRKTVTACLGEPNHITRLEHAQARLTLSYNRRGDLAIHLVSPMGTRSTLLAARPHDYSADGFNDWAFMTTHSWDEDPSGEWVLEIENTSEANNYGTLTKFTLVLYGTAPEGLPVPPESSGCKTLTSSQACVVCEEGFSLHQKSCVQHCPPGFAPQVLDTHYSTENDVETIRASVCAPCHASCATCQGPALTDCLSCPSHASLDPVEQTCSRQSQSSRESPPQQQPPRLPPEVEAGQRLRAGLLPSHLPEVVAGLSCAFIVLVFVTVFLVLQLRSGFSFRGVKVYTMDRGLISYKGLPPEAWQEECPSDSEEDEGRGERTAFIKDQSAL

C=C(c1ccc(C(=O)O)cc1)c1cc2c(cc1C)C(C)(C)CCC2(C)C
active: [4] 19.2 µM | [5] 19.2 µM and 21.5 µM | [6] 9.61 µM and 14.4 µM | [7] 7.08 µM | [8] 3.16 µM | [9] 1.96 µM and 2.47 µM | [10] 22.4 µM | [11] 7.94 µM
inactive: [1] | [2] | [3] | [12] | [13]

CCOc1cc(CC(=O)N[C@@H](CC(C)C)c2ccccc2N2CCCCC2)ccc1C(=O)O
inactive: [1] | [2] | [6]

O=C(CCc1ccc(O)cc1)c1c(O)cc(O)cc1O
inactive: [1] | [2] | [14]

Nc1ncn([C@H]2C[C@H](O)[C@@H](CO)O2)c(=O)n1
inactive: [1] | [2] | [6] | [13]

NC(=NCc1ccccc1)NC(=O)c1nc(Cl)c(N)nc1N
inactive: [6]
active: [15] 56.2 µM | [14] 26.7 µM

Clc1ccc2c(N3CCN(CCCN4CCN(c5ccnc6cc(Cl)ccc56)CC4)CC3)ccnc2c1
active: [15] 50.1 µM
inactive: [14] | [6]

Cc1nc(Nc2ncc(C(=O)Nc3c(C)cccc3Cl)s2)cc(N2CCN(CCO)CC2)n1
inactive: [1] | [6] | [7] | [8] | [16] | [10]
active: [2] 4.18 µM | [3] 50.1 µM | [14] 398 µM | [17] 282 µM | [12] 79.4 µM | [18] 0.224 µM

Cc1c(C(=O)NN2CCCCC2)nn(-c2ccc(Cl)cc2Cl)c1-c1ccc(Cl)cc1
inactive: [2] | [6] | [13]

C[C@H](Cc1ccc(O)c(O)c1)[C@@H](C)Cc1ccc(O)c(O)c1
active: [15] 10 µM | [14] 9.47 µM

COc1cc2c(cc1OC)C1CC(=O)C(CC(C)C)CN1CC2 (centres undefined)
active: [3] 27.1 µM
inactive: [15] | [4] | [5] | [6] | [9] | [17] | [12] | [18]

Nc1ccn([C@@H]2O[C@H](CO)[C@@H](O)C2O)c(=O)n1 (some centres undefined)
inactive: [1] | [2] | [6]

O=C(NCC1CCCCN1)c1cc(OCC(F)(F)F)ccc1OCC(F)(F)F (centres undefined)
inactive: [2] | [6] | [13]

Oc1ccc2ccccc2c1SSc1c(O)ccc2ccccc12
active: [15] 35.5 µM | [14] 10.6 µM

C[C@@H](c1ncncc1F)[C@](O)(Cn1cncn1)c1ccc(F)cc1F
inactive: [15] | [14] | [6]

Cc1nc(-c2ccc(OCC(C)C)c(C#N)c2)sc1C(=O)O
inactive: [5] | [17] | [12] | [18] | [13]
active: [3] 24.1 µM | [6] 21.5 µM | [9] 31.2 µM

O=C(O)c1cccnc1Nc1cccc(C(F)(F)F)c1
inactive: [15] | [14] | [6] | [13]

Cc1cc(O)c2c(c1)C(=O)c1cc(O)cc(O)c1C2=O
active: [15] 17.8 µM | [14] 15 µM
inactive: [6]

O=C(CS(=O)Cc1ccco1)NCC=CCOc1cc(CN2CCCCC2)ccn1 (centres undefined)
inactive: [6]

NNc1nncc2ccccc12
active: [15] 79.4 µM
inactive: [14] | [6] | [13] | [19]

O=c1c(O)c(-c2ccc(O)cc2O)oc2cc(O)cc(O)c12
active: [14] 11.9 µM | [20] 20 µM | [9] 12.6 µM | [10] 141 µM | [11] 50.1 µM
inactive: [3] | [7] | [18]

CC(=O)N1CCN(c2ccc(OC[C@H]3CO[C@](Cn4ccnc4)(c4ccc(Cl)cc4Cl)O3)cc2)CC1
inactive: [14] | [6]
active: [15] 50.1 µM

S=c1nc[nH]c2nc[nH]c12
inactive: [3] | [14] | [6] | [17] | [12] | [13]
active: [18] 20.8 µM

O=C(O)c1cn(-c2ccc(F)cc2)c2cc(N3CCNCC3)c(F)cc2c1=O
active: [3] 24.1 µM | [4] 24.1 µM and 27.1 µM
inactive: [17] | [12] | [18] | [13]

COc1ccccc1N1CCN(CCN(C(=O)C2CCCCC2)c2ccccn2)CC1
inactive: [15] | [14] | [6] | [8] | [16]

Cc1cccc(C#Cc2ccccc2)n1
inactive: [14] | [6]

CC1(C)C(=O)N(CCN2CCC(C(=O)c3ccc(F)cc3)CC2)c2ccccc21
inactive: [15] | [14] | [6]

CC[C@]1(O)C[C@H]2CN(CCc3c([nH]c4ccccc34)[C@@](C(=O)OC)(c3cc4c(cc3OC)N(C=O)[C@H]3[C@@](O)(C(=O)OC)[C@H](OC(C)=O)[C@]5(CC)C=CCN6CC[C@]43[C@@H]65)C2)C1
inactive: [6]

CNC[C@H](O)c1ccc(O)c(O)c1
inactive: [15] | [14] | [6] | [13]

O=c1cc(N2CCOCC2)oc2c(-c3ccccc3)cccc12
inactive: [6]
active: [14] 26.7 µM

COC(=O)C1=C(C)NC(C)=C(C(=O)OCCCN2CCC(c3ccccc3)(c3ccccc3)CC2)C1c1cccc([N+](=O)[O-])c1 (centres undefined)
inactive: [6]
